Outcome and Potency data for five molecules are collected here from PubChem BioAssay (NCATS).

Records with an inconclusive call do not appear. Calls of active or inactive are those of the source. The call rests on the fitted dose curve; in most records, active means well fitted curve in the direction sought with a large enough effect; inconclusive means small, poorly fitted or top-dose-only effect, or another doubt; inactive means no such curve, though single readings can be large; an effect the other way counts as inactive or inconclusive.

Assay [1] addresses Nuclear receptor subfamily 1 group I member 3 (Homo sapiens) (UniProt Q14994). The assay is described as follows: Primary qHTS for agonist of constitutive androstane receptor (CAR) against the NCATS DSHEA and TCM libraries (AID 1794839).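 Further: HepG2 cells expressing human CAR with a CYP2B6 reporter plus PK11195 antagonist; luciferase reporter luminescence read with ONE-Glo.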 The method, boiled down: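 Agonist mode in presence of hCAR antagonist PK11195 (0.75 µM final): test substances, 24 h, 37 °C, on HepG2-CYP2B6-hCAR cells. Same-well readouts: fluorescence viability, then ONE-Glo luminescence; CITCO as reference agonist.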
In general terms: In qHTS, concentration-response curves come from the screen itself.

The target in assay [2] is Cytochrome P450 2C9 (Homo sapiens) (UniProt P11712). The assay is described as follows: qHTS for inhibitors of CYP2C9 against the NCATS DSHEA and TCM libraries (AID 1919973). Further: potency means the concentration at half of the fitted maximal effect. The essentials: (§1)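 Isoform-specific enzyme and substrate levels; enzyme-free wells as background. Reaction: 1x NADPH regenerating system, 30-45 min, room temperature, shielded from light; luminescent detection reagent added, 30 min.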
Chain of Cytochrome P450 2C9 (Homo sapiens) (P11712 whole entry, looked up, canonical isoform): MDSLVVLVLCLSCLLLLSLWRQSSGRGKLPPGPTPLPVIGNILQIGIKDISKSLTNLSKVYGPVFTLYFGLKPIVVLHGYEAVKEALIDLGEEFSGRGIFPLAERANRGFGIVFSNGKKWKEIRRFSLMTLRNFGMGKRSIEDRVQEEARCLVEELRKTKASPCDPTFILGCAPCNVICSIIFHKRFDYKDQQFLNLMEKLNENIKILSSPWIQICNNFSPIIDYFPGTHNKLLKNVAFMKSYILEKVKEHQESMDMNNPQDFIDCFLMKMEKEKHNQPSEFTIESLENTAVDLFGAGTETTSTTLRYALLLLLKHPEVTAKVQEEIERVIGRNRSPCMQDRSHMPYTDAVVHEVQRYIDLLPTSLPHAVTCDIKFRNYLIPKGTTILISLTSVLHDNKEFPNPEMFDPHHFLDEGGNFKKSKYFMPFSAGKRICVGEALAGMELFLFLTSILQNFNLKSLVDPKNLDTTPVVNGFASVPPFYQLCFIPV

The nature of assay [3]: S16 Schwann cell viability assay (CellTiter-Glo assay) (AID 624031).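 Further: native untransfected S16 rat Schwann cells; nearly all actives have a fitted effect of over 70% in size.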 The method, boiled down:
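Counter-screen for cytotoxicity: parental S16 rat Schwann cells lacking the PMP22 reporters, treated 24 h with compound, viability from cellular ATP by CellTiter-Glo luminescence, normalized to DMSO (0%) and no-cell wells.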

The subject of a further assay is 7G8. The assay is described as follows: qHTS profiling for inhibitors of Plasmodium falciparum proliferation (AID 504749). Further: nearly all actives have a fitted effect of over 60% in size. Conditions: P. falciparum in erythrocytes, SYBR Green DNA, 72 h; series mostly up to 12.8 µM. The essentials: (§2)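 In a 72 h erythrocytic culture (37 C, humidified, 5% CO2) at 2.5% hematocrit and 0.3% starting parasitemia, compounds were tested; SYBR Green I in detergent lysis buffer stained parasite DNA overnight.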

The test system of another assay is CP192. The assay is described as above. Conditions: P. falciparum in erythrocytes, SYBR Green DNA, 72 h; series mostly up to 28.7 µM. The method, boiled down:
as §2

A further assay has as its system CP215. The description is as above. Conditions: P. falciparum in erythrocytes, SYBR Green DNA, 72 h; series mostly up to 28.7 µM. The essentials: as §2
A further assay relates to CP266. The assay is described as above. The conditions noted are these: P. falciparum in erythrocytes, SYBR Green DNA, 72 h; series mostly up to 28.7 µM. The method, boiled down: as §2
The subject of the next assay is GB4. Described as above. Conditions: P. falciparum in erythrocytes, SYBR Green DNA, 72 h; series mostly up to 12.8 µM. The method, boiled down:
as §2

The test system of the next assay is P93_24. Described as above. The conditions noted are these: P. falciparum in erythrocytes, SYBR Green DNA, 72 h; series mostly up to 12.8 µM. The method, boiled down: as §2
A further assay relates to DIV17. Described as above. The conditions noted are these: P. falciparum in erythrocytes, SYBR Green DNA, 72 h; series mostly up to 12.8 µM. The essentials: as §2
Assay [4] in a line: Viability counterscreen for agonist of constitutive androstane receptor (CAR) against the NCATS DSHEA and TCM libraries (AID 1794838). The essentials: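 Cell viability, from CellTiter-Fluor fluorescence (405/540 nm), was scored after a 24 h, 37C exposure of HepG2 cells carrying CYP2B6 reporter and hCAR to test substances in presence of 0.75 uM PK11195.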
In general terms: A counterscreen serves to expose hits that act by an unwanted route or on another target.

The target in assay [5] is Cytochrome P450 3A4 (Homo sapiens) (UniProt P08684). The assay is described as follows: qHTS for inhibitors of CYP3A4 against the NCATS DSHEA and TCM libraries (AID 1919971).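 Further: inhibition lowers luminescence from luciferin made by CYP3A4.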 The essentials:
as §1

Assay [6] concerns the target Cytochrome P450 2C19 (Homo sapiens) (UniProt P33261). The assay is described as follows: qHTS for inhibitors of CYP2C19 against the NCATS DSHEA and TCM libraries (AID 1919974).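 Further: luminescence from luciferin released by CYP2C19 oxidation of a pro-luciferin substrate.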 The essentials:
as §1

Chain of Nuclear receptor subfamily 1 group I member 3 (Homo sapiens) (Q14994 whole entry, looked up): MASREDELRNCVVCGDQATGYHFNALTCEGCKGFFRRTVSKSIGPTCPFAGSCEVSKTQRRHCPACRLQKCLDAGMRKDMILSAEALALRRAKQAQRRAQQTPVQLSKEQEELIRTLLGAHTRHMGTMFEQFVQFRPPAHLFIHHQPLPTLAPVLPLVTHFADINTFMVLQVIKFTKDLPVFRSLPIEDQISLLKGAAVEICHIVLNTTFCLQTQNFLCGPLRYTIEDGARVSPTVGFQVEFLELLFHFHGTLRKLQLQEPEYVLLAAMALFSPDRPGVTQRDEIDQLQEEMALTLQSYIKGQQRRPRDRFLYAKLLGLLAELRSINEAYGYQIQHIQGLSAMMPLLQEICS
Chain of Cytochrome P450 2C19 (Homo sapiens) (P33261 whole entry, looked up): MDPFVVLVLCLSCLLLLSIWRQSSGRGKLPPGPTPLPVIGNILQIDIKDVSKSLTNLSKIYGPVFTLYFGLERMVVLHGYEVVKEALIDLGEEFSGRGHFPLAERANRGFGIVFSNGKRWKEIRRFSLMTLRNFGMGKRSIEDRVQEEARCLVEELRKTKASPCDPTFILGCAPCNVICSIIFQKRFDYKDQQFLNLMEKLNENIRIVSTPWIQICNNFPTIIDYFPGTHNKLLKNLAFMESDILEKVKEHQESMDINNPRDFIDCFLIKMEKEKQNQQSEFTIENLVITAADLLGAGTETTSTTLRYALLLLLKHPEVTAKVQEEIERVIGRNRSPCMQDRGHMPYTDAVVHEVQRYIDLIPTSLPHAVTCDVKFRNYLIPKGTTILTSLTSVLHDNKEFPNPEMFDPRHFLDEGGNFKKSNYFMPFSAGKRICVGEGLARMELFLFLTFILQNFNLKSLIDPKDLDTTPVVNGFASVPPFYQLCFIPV
Chain of Cytochrome P450 3A4 (Homo sapiens) (P08684 whole entry, looked up): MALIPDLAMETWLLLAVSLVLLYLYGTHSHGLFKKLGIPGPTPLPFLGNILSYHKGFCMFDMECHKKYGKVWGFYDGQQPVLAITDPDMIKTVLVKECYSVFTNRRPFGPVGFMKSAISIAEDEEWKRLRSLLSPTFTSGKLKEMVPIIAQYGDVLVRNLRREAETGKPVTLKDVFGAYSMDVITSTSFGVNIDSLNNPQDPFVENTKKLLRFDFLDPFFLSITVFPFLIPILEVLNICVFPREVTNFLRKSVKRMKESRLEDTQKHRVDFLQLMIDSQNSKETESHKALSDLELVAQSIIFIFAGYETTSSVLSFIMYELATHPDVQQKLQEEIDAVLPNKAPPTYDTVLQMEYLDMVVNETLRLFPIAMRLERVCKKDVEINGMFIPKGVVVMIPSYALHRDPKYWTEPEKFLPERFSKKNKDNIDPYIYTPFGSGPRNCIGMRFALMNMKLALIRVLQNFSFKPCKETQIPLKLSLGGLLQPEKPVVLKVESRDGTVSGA

For the molecule `O=c1ccc2ccc(O)cc2o1`, the call in assay [1] was inactive. Moreover, the Potency in assay [2] is 7.08 µM (active).
Take `C[N+](C)(C)CC(O)CC(=O)O` (stereo unspecified): the Potency entry (in [3]; with 7G8; in the assay on CP192; in the assay with CP215; with CP266; in the assay on GB4) was “inactive” throughout. Also, the Potency entry with P93_24 was “inactive”.
On to `CC(C)N1CCN(c2ccc(OC[C@@H]3CO[C@@](Cn4cncn4)(c4ccc(Cl)cc4Cl)O3)cc2)CC1`, for which the Potency entry (in assay [3]; in the assay on DIV17) was “inactive” each time.
Take `O=C(Cc1cccs1)NC1C(=O)N2C(C(=O)[O-])=C(C[n+]3ccccc3)CSC12` (stereo unspecified): the Potency result with 7G8, in the assay with CP192, with CP215, in the assay with CP266, in the assay with DIV17 and in the assay with GB4 was “inactive” each time. For the same molecule, in the assay with P93_24, the Potency entry was “inactive”.
For the molecule `O=c1cc(-c2ccc(O)cc2)oc2cc(O[C@H]3OC(CO)C(O)C(O)C3O)cc(O)c12` (stereo partly specified), the outcome in assay [4] and in assay [5] was inactive. The Potency result in assay [6] is “inactive”.
